These results are taken from PubChem BioAssay (NCATS).

Records with an inconclusive call do not appear. A number with no mark means an inactive call. Active and inactive are the calls of the source. Calls come from the whole dose curve; as a rule, active = well fitted inhibition curve with a large enough effect; inconclusive = small, poorly fitted or top-dose-only effect; inactive = no such curve, though single readings can be large or run the other way.

One test deals with Rap guanine nucleotide exchange factor 4 (Homo sapiens) (UniProt Q8WZA2). The test can be described thus: Confirmatory qHTS for antagonist of cAMP-regulated guanine nucleotide exchange factor 4 (EPAC2) (AID 1645885). For activity change, negative = inhibition: % is set by controls: 0 for no effect and ±100 for the full control effect. Note: nearly all actives have a fitted effect of over 25% in size. The following applies: EPAC2 Rap1B-BODIPY-GDP exchange fluorescence, biochemical; series mostly up to 12.7 µM; activity change, negative = inhibition: at the top concentration. A general note: Quantitative high-throughput screening tests each substance at several concentrations.
Chain of Rap guanine nucleotide exchange factor 4 (Homo sapiens) (Q8WZA2 whole entry, looked up): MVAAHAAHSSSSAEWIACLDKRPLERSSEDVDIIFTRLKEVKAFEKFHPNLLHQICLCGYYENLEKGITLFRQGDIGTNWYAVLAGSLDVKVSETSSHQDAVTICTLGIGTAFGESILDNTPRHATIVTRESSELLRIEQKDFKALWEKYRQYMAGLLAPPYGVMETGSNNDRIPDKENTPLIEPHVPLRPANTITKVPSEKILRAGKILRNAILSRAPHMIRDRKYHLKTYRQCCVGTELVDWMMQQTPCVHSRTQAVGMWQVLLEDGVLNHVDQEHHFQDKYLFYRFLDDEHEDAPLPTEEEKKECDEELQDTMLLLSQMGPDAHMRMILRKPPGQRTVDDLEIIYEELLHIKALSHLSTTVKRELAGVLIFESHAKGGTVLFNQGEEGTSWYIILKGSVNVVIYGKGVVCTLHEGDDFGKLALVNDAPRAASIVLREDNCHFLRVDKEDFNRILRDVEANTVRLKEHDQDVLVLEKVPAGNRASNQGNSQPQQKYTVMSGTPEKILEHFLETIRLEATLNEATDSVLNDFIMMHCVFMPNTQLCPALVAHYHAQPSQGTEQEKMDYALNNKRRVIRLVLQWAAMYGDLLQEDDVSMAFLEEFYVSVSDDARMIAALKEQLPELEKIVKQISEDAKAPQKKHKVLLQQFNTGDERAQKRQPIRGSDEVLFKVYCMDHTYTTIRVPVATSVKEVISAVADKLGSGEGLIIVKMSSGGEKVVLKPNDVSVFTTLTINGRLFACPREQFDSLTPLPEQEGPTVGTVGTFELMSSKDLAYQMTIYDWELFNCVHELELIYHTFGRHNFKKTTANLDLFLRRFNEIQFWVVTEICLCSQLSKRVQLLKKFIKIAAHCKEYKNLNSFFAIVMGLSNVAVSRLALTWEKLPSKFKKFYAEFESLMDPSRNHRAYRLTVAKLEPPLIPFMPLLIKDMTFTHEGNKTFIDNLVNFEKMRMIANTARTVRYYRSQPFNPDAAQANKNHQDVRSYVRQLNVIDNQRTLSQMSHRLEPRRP
Regarding `COc1ccc2[nH]cc(CCNc3ncncc3-c3ccccc3Cl)c2c1`, the “activity change, negative = inhibition” value was -12.5% [at 114 µM].
Turning to `COc1ccccc1NC(=O)Cc1ccc(-c2ccccc2)cc1`, the “activity change, negative = inhibition” value is -13.3% [at 114 µM].
In the case of `Cc1cccc(NC(=O)CC2C(=O)OCCN2Cc2ccccc2)c1` (configuration not stated), the “activity change, negative = inhibition” value is 1.34%.
For `O=C(O)c1ccccc1-c1ccc(/C=C/c2cc(C(F)(F)F)[nH]c(=O)n2)o1`, the “activity change, negative = inhibition” value is 61.4%.
In the case of `CCOc1ccc(NC2c3ccccc3C(=O)N2Cc2ccco2)cc1` (configuration not stated), the compound was classed as inactive.

For another test, the target named is Rap guanine nucleotide exchange factor 3 (Homo sapiens) (UniProt O95398). Nature of the test: Counterscreen qHTS for antagonist of cAMP-regulated guanine nucleotide exchange factor 3 (EPAC1) (AID 1645888).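 Note: fluorescence loss as bound BODIPY-GDP is released from Rap1B; % of control where 0% means no effect.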 The following applies: Rap1B-BODIPY-GDP nucleotide exchange, fluorescence; series mostly up to 154 µM; activity change, negative = inhibition: at the top concentration. The gist of the method: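 Rap1B–BODIPY-GDP (250 nM) with 50 uM GDP; compounds pin-transferred to 9.74 nM–152 uM final (activator) or from 7.32 nM upwards (inhibitor). Fluorescence Ex/Em 480/540 nm read at 5 and 30 min, then after adding cAMP or buffer, at room temperature.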
Chain of Rap guanine nucleotide exchange factor 3 (Homo sapiens) (O95398 whole entry, looked up): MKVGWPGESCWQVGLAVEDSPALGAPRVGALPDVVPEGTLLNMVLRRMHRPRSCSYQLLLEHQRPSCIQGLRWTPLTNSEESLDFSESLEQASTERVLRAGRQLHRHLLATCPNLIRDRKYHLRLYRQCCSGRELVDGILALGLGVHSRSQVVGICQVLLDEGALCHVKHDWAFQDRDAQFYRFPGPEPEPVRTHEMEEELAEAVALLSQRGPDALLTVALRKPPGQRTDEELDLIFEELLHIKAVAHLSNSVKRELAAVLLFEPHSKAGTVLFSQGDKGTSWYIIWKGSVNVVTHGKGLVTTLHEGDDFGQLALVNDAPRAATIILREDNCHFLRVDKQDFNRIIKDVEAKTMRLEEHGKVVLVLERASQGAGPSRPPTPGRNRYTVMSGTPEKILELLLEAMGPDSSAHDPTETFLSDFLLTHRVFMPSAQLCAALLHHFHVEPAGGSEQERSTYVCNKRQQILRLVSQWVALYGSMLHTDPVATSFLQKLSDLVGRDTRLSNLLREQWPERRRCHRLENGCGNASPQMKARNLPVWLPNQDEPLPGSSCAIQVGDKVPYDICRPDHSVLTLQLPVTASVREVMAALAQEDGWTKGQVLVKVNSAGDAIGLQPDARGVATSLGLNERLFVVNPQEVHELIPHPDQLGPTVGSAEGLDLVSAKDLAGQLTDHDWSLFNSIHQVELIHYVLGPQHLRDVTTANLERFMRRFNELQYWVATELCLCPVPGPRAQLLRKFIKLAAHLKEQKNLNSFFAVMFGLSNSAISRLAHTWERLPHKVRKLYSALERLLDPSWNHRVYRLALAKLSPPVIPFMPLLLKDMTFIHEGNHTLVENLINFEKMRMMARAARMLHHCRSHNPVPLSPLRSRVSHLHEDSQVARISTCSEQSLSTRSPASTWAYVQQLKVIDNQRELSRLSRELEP
With `COC(=O)[C@@H]1CC[C@@](C)(c2ccc(OC)cc2)C1(C)C`, the activity change, negative = inhibition is 8.1% [at 30.8 µM].
Same read-out and setting: then `Cc1nn(-c2c(Cl)cc(Cl)cc2Cl)c(=O)c2ccccc12`, with 1.04%; and `COc1ccc(Cl)cc1NC(=O)CN1c2ccccc2CC1C` (configuration not stated), with -20.7%.
Same read-out and setting: then `COc1ccc(-n2cc(-c3ccccc3)c3c(N4CCOCC4)ncnc32)cc1`, with 10.9%.
Same read-out and setting: next, `CC(=O)N1N=C2c3ccccc3CCC2C1c1cccs1` (configuration not stated): -17.6% [at 30.8 µM]; `COc1ccccc1N(C)c1cc2c(c3c1ccn3C)C1CCC2O1` (configuration not stated): 31.7%; `COc1ccc(/C=C/C(=O)c2ccc(Cl)cc2)c(OC)c1`: -1.09%.
With `CCN(Cc1cc(=O)oc2cc(C)ccc12)c1ccccc1`, the “activity change, negative = inhibition” value was -10.1%.
For the compound `C=C(C)Cn1c(C)cc(C)c(S(=O)(=O)c2ccccc2C)c1=O`, the activity change, negative = inhibition is -6.66% [at 30.8 µM].
`COc1ccc2c(c1)CCc1c(C(=O)N3CCCc4ccccc43)noc1-2`: the “activity change, negative = inhibition” value is 5.78%.
As for `COc1ccc(Cl)cc1NC(=O)CN(C)Cc1ccc(OC)c(OC)c1`, the “activity change, negative = inhibition” value was -13.5%.
Still for that read-out and setting: then `CCn1c(=O)c(C(=O)NNS(=O)(=O)c2ccc(C)cc2)c(O)c2ccccc21`, with 8.03%.
